The record followed here is ChEMBL document CHEMBL3988442, “University of Dundee, Small-Polar-MMV Screening Library” (2021).

The campaign covered roughly 38,000 compounds. About 1,200 (3.2%) showed an effect of 50% or more. The median lay at about -58%. The sample as a whole holds a higher share of strong results than the screen did.

The experiment concerns Plasmodium falciparum. Kind of experiment: Calibr Malaria Delayed Death Assay SOP. In kind it is functional, organism-based. The following applies: concentration 4.99e-06 (unit not given; other assays of the set use mol/L). More on the design: scale not given: in the data most compounds retested in dose-response had high values.
In the case of `CCn1ccc(-c2cc(C(=O)O)n3nc(C)c(Cl)c3n2)n1`, the “Percent Effect” value is reported as -42.05%. `O=C(O)Cn1ccc(=O)c2cc(Cl)ccc21`: the “Percent Effect” value is on record as -122.9%. `Cc1ccc(S(=O)(=O)N2C[C@H](C3CC3)[C@@H](N)C2)cc1F`: the “Percent Effect” value stood at 14.36%. As to `CNS(=O)(=O)CCCN1CCCC1c1cc(C)on1` (centres undefined), the “Percent Effect” value was -107.9%.

For the compound `CC(=O)N1CCCC2(C1)CN(C(=O)Cc1ccccc1)CCO2` (centres undefined), the “Percent Effect” value is given as -122.2%. Under `Cc1ccc(-c2cn3c(n2)CO[C@@H](CNCc2nccn2C)C3)cc1` stands 87.31%.

Consider `CCOc1cc(C(=O)N2CCCC(c3noc(CC)n3)C2)ccn1` (centres undefined), for which the “Percent Effect” value is given as -108.4%. On to `CCN1CCC(NC(=O)CN2CCCC(NS(C)(=O)=O)C2)CC1` (centres undefined), for which the “Percent Effect” value is recorded as -94.92%. Next, `O=C(NCc1ccccc1-n1cccn1)N1CCN2CCCCC2C1` (centres undefined): -71.32%. Next, `N[C@H]1CN(S(=O)(=O)c2ccccc2)C[C@@H]1C1CC1`: -1.115%; `COc1ccc(OC)c(NC(=O)c2cc3c([nH]c2=O)CCCC3=O)c1`: -53.3%. Turning to `Cc1cc(C)c2cc(CNCc3ccc(C)o3)c3nn(C)c(=O)n3c2c1`, the “Percent Effect” value stood at 62.16%.

For the compound `CCn1ncc2c1C(COC)CN(Cc1nccs1)C2` (centres undefined), the “Percent Effect” value was -17.13%. Under `CN(C)S(=O)(=O)c1ccc2c(c1)N(Cc1ccccn1)CCC2` stands -104.8%; under `Cc1cnc(CN(C)Cc2cc3c(cc2OC(F)F)OCO3)o1`, -25.68%.

For the compound `Fc1cc(Cl)cnc1N1CCCC(c2nccn2CC2CC2)C1` (centres undefined), the “Percent Effect” value is 3.7%. In the case of `O=C(O)C(F)(F)F.O=C(O)C(F)(F)F.c1cncc(CO[C@H]2CN(Cc3ccco3)[C@@H]3COC[C@H]23)c1`, the “Percent Effect” value was -20%. Next, `CC(C)NC(=O)c1nn(C)c(NC(=O)Cc2ccccc2)c1F`: -24.59%; `O=S(=O)(c1cc(F)ccc1F)N1CCCC1c1ccco1` (centres undefined): -139.7%; `CNC(=O)c1cn2cc(-c3cccc(Cl)c3)n(CC=C(C)C)c(=O)c2n1`: 56.44%. Next, `O=C(O)C(F)(F)F.O=C(c1ccc(O)cc1)N1C[C@@H]2OCCN(c3ncccn3)[C@@H]2C1`: 6.308%; `Cc1ccc(-c2cn3c(n2)CO[C@@H](CNCc2cnn(C)c2)C3)cc1`: -51.89%; `Cc1noc(C(C)C)c1C(=O)N1CCOCC1CC(=O)c1ccco1` (centres undefined): -42.91%.

Take `CC1CCN(CC(O)Cn2cnc3ccc(Cl)cc3c2=O)CC1` (centres undefined): the “Percent Effect” value was found to be 28.19%.

Take `Nc1nnc(SCc2cc(=O)n3c4c(sc3n2)CCCC4)[nH]1`: the “Percent Effect” value is on record as -122.1%. Under `Cc1cc(NCCO)nc(-c2ccccc2O)n1` stands -228.5%; under `CCCNc1ncc(-c2cc(C3CC3)nc(N)c2C#N)cn1`, 54.19%. In the case of `Cc1nc2ccnn2c(C)c1CCC(=O)N1CCSCC1`, the “Percent Effect” value is listed as -118.8%. On to `COc1ccc(CN)c(OC(F)F)c1.Cl`, for which the “Percent Effect” value was -30.28%.

Consider `Cc1ccccc1CN1CCC(NCC2CNc3ccnn3C2)CC1` (centres undefined), for which the “Percent Effect” value stood at 66.35%.

Take `Cc1cc(C(C)(O)CNC(=O)CCn2ccnc2C(C)C)c(C)o1` (centres undefined): the “Percent Effect” value is on record as -18.43%. As for `c1coc(CN2CCn3c(nc4ccccc43)C2)c1`, the “Percent Effect” value was -138.4%. Under `COc1ccccc1CN1C[C@@H]2COC[C@]2(COCc2ccncc2)C1.O=C(O)C(F)(F)F.O=C(O)C(F)(F)F` stands 53.03%.

`CC(=O)C1(c2ccccc2)CCN(C(=O)CC2CNCCO2)CC1` (centres undefined): the “Percent Effect” value is -46.22%. Under `CS(=O)(=O)N1CCC2(CC1)CN(CC1CCOC1)c1ccccc12.O=C(O)C(F)(F)F` (centres undefined) stands -57.4%; under `COc1ccc(OCCN(C)C(=O)c2ccc(OC)cc2O)cc1`, -28.6%. As to `O=C(c1cncc(NCC2COc3ccccc3C2)n1)N1CCCC1` (centres undefined), the “Percent Effect” value is -147.2%. Regarding `Cc1c(C2N3C[C@]4(C(C)C)CN2C[C@](C(C)C)(C3)C4=O)[nH]c(=O)[nH]c1=O` (some centres undefined), the “Percent Effect” value was -140.7%. Under `Cc1cc(C(=O)N2CCN(c3nc4c(C)cccc4s3)CC2)no1` stands -18.05%; under `COc1cccc(Cn2cc(N3C(=O)[C@H]4CCCC[C@H]4C3=O)cn2)c1`, -60.69%. Under `CC(C)OCCCNC(=O)c1cccnc1N1CCOCC1` stands -113.7%; under `COc1cccc(CN2C[C@@H]3COC[C@]3(COCc3ccccn3)C2)c1.O=C(O)C(F)(F)F.O=C(O)C(F)(F)F`, 58.94%; under `Cc1cnc(N2CCC3(CCN(CC4CC4)C3=O)CC2)nc1`, -170.6%.

Regarding `Cc1cnn(CC2CN(Cc3nc(C4CC4)no3)CCO2)c1` (centres undefined), the “Percent Effect” value was determined as -0.1422%.

Regarding `CC(NC1CCCC1)c1ccccc1-n1cccn1` (centres undefined), the “Percent Effect” value is 80.66%.

With `CC(=O)N1CCc2c(nc(-c3ccccn3)nc2N(C)CC(O)CO)C1` (centres undefined), the “Percent Effect” value was -23.68%.

For the compound `COc1cc(N2C[C@@H]3COC[C@]3(COCc3ccccn3)C2)ncn1.O=C(O)C(F)(F)F.O=C(O)C(F)(F)F`, the “Percent Effect” value is on record as -135.9%. Consider `CN(C)CCn1ccnc1C1CCCN(c2ncc(Cl)cc2F)C1` (centres undefined), for which the “Percent Effect” value is on record as 35.69%.

With `CCn1cc(CN2CCCN(C(=O)CCN3CCCC3=O)CC2)cn1`, the “Percent Effect” value is listed as -110.7%. Under `Cc1nn(C)cc1CN1CCCCCC1c1ccccc1Cl` (centres undefined) stands -108.4%; under `Cc1nn(C)c(Oc2ccccc2)c1CNC1CCCCNC1=O` (centres undefined), -0.05055%; under `O=C(C1CCC1)N1CCC(C2CCN(Cc3ccc(Cl)cc3)C2)CC1` (centres undefined), 64.14%. Take `Cc1ccc(C(C(=O)N2CCC(Cc3noc(C)n3)CC2)N(C)C)cc1` (centres undefined): the “Percent Effect” value was 25.87%. Next, `Cc1nc[nH]c1CN(Cc1ccccc1)Cc1nccs1`: 74.62%.

On to `CCCN(CCc1ccccc1)C(=O)c1ccccc1NCC(=O)O`, for which the “Percent Effect” value is reported as -32.98%. Under `CN(C)c1ccc(CNC2=NCCCN2)cc1.I` stands -57.09%; under `CCS(=O)(=O)NCc1cccnc1N1CCCC(O)C1` (centres undefined), -44.06%. For the compound `c1ccc(-c2nc3c(c(NCCn4ccnn4)n2)CCNCC3)nc1`, the “Percent Effect” value is recorded as 6.036%. Regarding `CC(C)CC(C)NC1CCN(c2ccc(-c3cscn3)cc2)CC1` (centres undefined), the “Percent Effect” value is given as -115.7%. Under `CC(C)n1cc(-c2nc3cc(S(=O)(=O)N4CCCC4)ccc3n2C)cn1` stands -92.66%; under `COc1c(CNCc2ccccc2Cn2cccn2)c(C)nn1C`, 54.96%; under `CN(Cc1nccs1)C1CCN(c2ncccn2)CC1`, -79.31%. Under `Cc1ccc2nc(CN(C)Cc3n[nH]c4c3CCCCC4)[nH]c2c1C` stands 85.65%. In the case of `COc1c(CNCc2ccccc2Cn2cncn2)c(C)nn1C`, the “Percent Effect” value was -2.524%.

Take `CC(=O)c1ccc(NC(=O)N[C@H](C(=O)O)C(C)C)cc1`: the “Percent Effect” value was -95.29%.

Take `Cc1nccc(CNC(=O)N(CCCO)C2CCc3ccccc32)n1` (centres undefined): the “Percent Effect” value is given as -86.6%. Under `CCOCC(=O)Nc1cccnc1-n1ccnc1C` stands -153.7%; under `Cc1cc(NC(=O)NCCOc2ccc(Cl)cn2)no1`, -49.88%. Under `Clc1cccnc1N1CCC(C2CCN(Cc3cccnc3)CC2)C1` (centres undefined) stands -53.88%; under `CCc1ncc2c(n1)CN(CC(=O)Nc1ccncc1)CC2`, -164.3%; under `COc1ccccc1N1CCC(CNC(=O)CN2CSCC2=O)C1` (centres undefined), -74.71%.

In the case of `CN(Cc1ccc(-n2cccn2)cc1)c1nc(N)nc2c1CCNCC2`, the “Percent Effect” value is recorded as 57.31%. As to `CC(=O)NCC(=O)N1CCC(C2CCN(Cc3ccc(Cl)cc3)C2)CC1` (centres undefined), the “Percent Effect” value is reported as 1.574%. Under `COc1cccc(CN2CCCCCC2c2cccs2)c1O` (centres undefined) stands 1.572%.

As for `CCCOc1cc(C)ccc1NC(=O)NCCNC(=O)C(C)C`, the “Percent Effect” value is listed as -67.23%.

On to `CCOCc1nc2c(c(N(C)Cc3ccsc3)n1)CCNCC2`, for which the “Percent Effect” value is 63.06%. Next, `COc1ccc(-c2c(C(C)C)nn3c(=N)c(C#N)n[nH]c23)cc1`: -149.3%. Under `Cc1ncc(CNCCO)c2cc(C(=O)c3ccc(Br)cc3)oc12.Cl` stands 88.87%. Turning to `Cc1c(C)n(CC(O)CN2CCOCC2)c2c(Cl)cccc12.Cl` (centres undefined), the “Percent Effect” value is recorded as -18.53%. With `O=S(=O)(c1ccccc1Cl)N1CCC2(CC1)OCCS2`, the “Percent Effect” value is given as -115.5%.

Consider `CC(C)c1cc(C(=O)N2C[C@H]3CC[C@@H]2CN(Cc2ccccn2)C3)no1`, for which the “Percent Effect” value is -200.1%. Under `Cc1cc(F)ccc1S(=O)(=O)N1CCN(C)c2ccncc21` stands 20.68%; under `CCOc1cccc2c1OCC(=O)N(c1ccc(N(C)C)cc1)C2`, -248.2%. Under `Cc1ccn(CCC(=O)NCc2ccc(C)o2)n1` stands -117.2%. Next, `CN(Cc1ccc([S+](C)[O-])cc1)c1cncc(Br)c1` (centres undefined): -68.65%. On to `CN(Cc1ccccc1-n1cccn1)c1nc(N)nc2c1CCNCC2`, for which the “Percent Effect” value is -16.16%. Take `CC[C@H](C)[C@@H](CO)NC(C)Cc1ccccc1F` (some centres undefined): the “Percent Effect” value is 48.98%. Next, `Cc1nnsc1CN1C[C@H]2CC[C@@H]1CN(Cc1ccccn1)C2`: -7.135%.

For the compound `CC(=O)Nc1cccc(-c2ccccc2CCN)c1`, the “Percent Effect” value is given as -111.2%. Next, `CSc1cccc(NC(=O)CCC(=O)Nc2nccs2)c1`: -6.233%; `Cc1cc(C)c2cc(CNC3CCCCC3)c3nn(C)c(=O)n3c2c1`: 78.75%. Consider `COCC1CN(Cc2ccsc2)Cc2cnn(C)c21` (centres undefined), for which the “Percent Effect” value was -44.18%. Take `CSc1ncn(-c2nc(NC3CC3)nc(N(C)C)n2)n1`: the “Percent Effect” value is listed as -74.3%.

Turning to `Cc1nc[nH]c1CN1CCCN(c2nc3ccccc3s2)CC1`, the “Percent Effect” value was 54.13%. Next, `Cc1ccc(CN2CCc3c(COC(C)C)nn(C)c3C2)s1.O=C(O)C(F)(F)F`: -19.42%; `NC1CCCc2nc(-c3ccccc3)ncc21` (centres undefined): -87.16%; `I.c1ccc(OCCNC2=NCCCN2)cc1`: 17.05%. Under `COc1cccc(CN2CCCCCC2c2cccc(F)c2)c1O` (centres undefined) stands 55.91%. Next, `COCCN1CCN(CCCS(C)(=O)=O)CC1C` (centres undefined): -45.99%.
